# From the supplement of paper PMC8728848
# The full list was thinned out, with the strongest signals kept by preference.
# Columns and labels:
# Assay in all cases: glycan array binding signal (z-score within array); higher = stronger binding
# Settings in all cases: glycan notation: IUPAC condensed, linker removed
# [1] = system: Fuc(a1-2)Gal(b1-4)[Fuc(a1-3)]GlcNAc(b1-2)Man(a1-3)[Fuc(a1-2)Gal(b1-4)[Fuc(a1-3)]GlcNAc(b1-2)Man(a1-6)]Man(b1-4)GlcNAc(b1-4)GlcNAc
# Outline: (§1)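 Negative Z-scores can be read as non-binding. The Z-score is calculated within each array and then averaged across arrays of one protein sequence at different concentrations or buffers and across linkers. Arrays, 3228 in all, were curated from the Consortium for Functional Glycomics database and kept only where the protein sequence was available.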
# [2] = system: Fuc(a1-2)Gal(b1-4)[Fuc(a1-3)]GlcNAc(b1-3)GalNAc
# Outline: as §1
# [3] = system: Fuc(a1-2)Gal(b1-4)GlcNAc(b1-6)GalNAc
# Outline: as §1
# [4] = system: Fuc(a1-2)Gal(b1-4)GlcNAc(b1-3)[Fuc(a1-2)Gal(b1-4)GlcNAc(b1-6)]GalNAc
# Outline: as §1
# [5] = system: Fuc(a1-2)Gal(b1-4)GlcNAc(b1-3)[Fuc(a1-3)[Gal(b1-4)]GlcNAc(b1-6)]Gal(b1-4)Glc
# Outline: as §1
# [6] = system: Fuc(a1-2)Gal(b1-4)[Fuc(a1-3)]GlcNAc(b1-3)Gal(b1-4)[Fuc(a1-3)]GlcNAc(b1-3)Gal(b1-4)[Fuc(a1-3)]GlcNAc
# Outline: as §1
# [7] = system: Fuc(a1-2)Gal(b1-4)GlcNAc6S
# Outline: as §1
# [8] = system: Fuc(a1-2)Gal(b1-4)[Fuc(a1-3)]GlcNAc
# Outline: as §1
# Fuc(a1-2)Gal(b1-4)GlcNAc = system: Fuc(a1-2)Gal(b1-4)GlcNAc
# Outline: as §1
# [9] = system: Fuc(a1-2)Gal(b1-4)[Fuc(a1-3)]GlcNAc(b1-3)Gal(b1-4)[Fuc(a1-3)]GlcNAc
# Outline: as §1
substance,measurement,setting,value
"SiiE (Salmonella typhimurium), A0A0H3NVH0",glycan array binding signal (z-score),[1],2.43
same,glycan array binding signal (z-score),[2],1.53
"Wza (Escherichia coli), P0A930",glycan array binding signal (z-score),[3],0.01
AgI/IIC123-GFP (Streptococcus mutans),glycan array binding signal (z-score),[4],-0.365
same,glycan array binding signal (z-score),[5],0.17
same,glycan array binding signal (z-score),[6],-0.094
"SpGH101 (Streptococcus pneumoniae), Q8DR60",glycan array binding signal (z-score),[7],-0.166
same,glycan array binding signal (z-score),[2],0.136
same,glycan array binding signal (z-score),[8],-0.183
Epa22,glycan array binding signal (z-score),Fuc(a1-2)Gal(b1-4)GlcNAc,0.238
LcI (Legionella pneumophila),glycan array binding signal (z-score),[5],-0.92
same,glycan array binding signal (z-score),[8],-0.561
"BambL (Burhholderia ambifaria), Q0B4G1",glycan array binding signal (z-score),Fuc(a1-2)Gal(b1-4)GlcNAc,3.81
same,glycan array binding signal (z-score),[9],3.28
